# According to PubChem BioAssay AID1117361 (Southern Research Institute, 2015):
# Hit rate of the full screen: of about 3,600 compounds, about 900 (25%) were called active. How the calls were made is not given here. These entries were drawn from the full list. Entries with a potency or affinity are not part of this list.
# Biological target: Protein Tat (Human immunodeficiency virus type 1 group M subtype B (isolate HXB2)) (UniProt P04608)
# Test: HIV-1 Tat–TAR interaction blockers – biochemical, fluorescence polarization, FAM-labeled TAR RNA, counter-screen for Vif-APOBEC3G degradation inhibitor project, dose response (AID 1117361)
# Conditions: Tat-TAR RNA binding; series mostly up to 100 µM; inhibition: at the top concentration
Compound,inhibition,outcome
O=C(c1cc2ccccc2o1)N1CC=C(c2ccccc2)CC1,10.7% (inactive),–
O=C(CCC(=O)NNc1nc2ccccc2c2nc(-c3ccccc3)nn12)NCCCN1CCOCC1,0.82% (inactive),–
Cc1ccc2nsnc2c1S(=O)(=O)N(CCO)Cc1cc2cc3c(cc2[nH]c1=O)OCCO3,2.05% (inactive),–
CCn1c(SCC(=O)NCC(=O)Nc2ccc(F)cc2)nnc1-c1ccncc1,2.73% (inactive),–
CCn1c(=O)cc(SCC(=O)NCc2ccc(C)o2)c2ccccc21,8.19% (inactive),–
Cc1cccc(OCc2nc3ccccc3c(=O)n2N)c1,–,inactive
CC(=O)c1ccc(NC(=O)C(C)OC(=O)C(C)Oc2cccc(C)c2)cc1 (centres undefined),–,inactive
Cc1ccc([N+](=O)[O-])cc1NC(=O)CCSc1ccc(Cl)cc1,0.68% (inactive),–
CCCn1nc(C(=O)Nc2cc(C(=O)OC)ccc2C)c2ccccc2c1=O,4.05% (inactive),–
CCCCN1C2=C(C(=O)CC(C)(C)C2)C(c2ccccc2)C2=C1c1ccccc1C2=O (centres undefined),6.14% (inactive),–
COC(=O)Cc1csc(Nc2c(C)n(C)n(-c3ccccc3)c2=O)n1,1.67% (inactive),–
Cc1cc(C)cc(N(C(C)C(=O)Nc2c(C)n(C)n(-c3ccccc3)c2=O)S(C)(=O)=O)c1 (centres undefined),5.46% (inactive),–
CC1=C/C(=N\OS(=O)(=O)c2ccccc2)C=CC1=O,–,inactive
Cc1c(NC(=O)c2cc(-c3cccs3)on2)c(=O)n(-c2ccccc2)n1C,10.2% (inactive),–
Cc1cc(C(=O)Nc2ccc(S(=O)(=O)Nc3onc(C)c3C)cc2)cs1,5.46% (inactive),–
CCOc1ccc2nc(SCc3ccc(C(=O)OC)o3)[nH]c2c1,26.4% (inactive),–
COC(=O)c1ccc(Cn2c(C)cc(C)[n+]2C)o1,6.76% (inactive),–
COc1ccccc1N1CCN(C(=O)c2ccoc2C)CC1,4.34% (inactive),–
COc1ccc(S(=O)(=O)N2CCN(C(=O)c3cc4c(s3)CCC4)CC2)cc1,–,inactive
O=C(c1ccco1)N(CCC(c1ccccc1)c1ccco1)Cc1ccc(F)cc1 (centres undefined),0.68% (inactive),–
Cc1c(NC(=O)COC(=O)c2ccccc2Cl)c(=O)n(-c2ccccc2)n1C,–,inactive
Cc1cccc(OCCC(=O)Nc2c(C)n(C)n(-c3ccccc3)c2=O)c1,–,inactive

Compound,inhibition,outcome
CCOC(=O)Nc1cc(C)c(Cl)cc1OC,0.33% (inactive),–
Nc1cc(C(=O)O)ccc1N1CCCCC1,2.34% (inactive),–
CC(C)(C)NC(=O)c1cc([N+](=O)[O-])ccc1N1CCCCC1,–,inactive
Cc1ccc(Cn2c(SCC(C)C)nc3c2c(=O)n(C)c(=O)n3C)cc1,1.35% (inactive),–
CCn1c(C)cc(=S)c2ccccc21,2.34% (inactive),–
CCN(CC(=O)Nc1ccc(NC(C)=O)cc1)C(=O)C1CCCC1,13.2% (inactive),–
O=C(Cn1c2[n+](c3ccc(C(F)(F)F)cc31)CCCCC2)Nc1c(F)cccc1F,4.95% (inactive),–
Cc1ccc(C(=O)Nc2nc(=O)n(C(=O)c3ccccc3C)s2)cc1,–,inactive
CCS(=O)(=O)c1ccc2oc(Nc3cccc(OC)c3)nc2c1,11.6% (inactive),–
Cc1nn(Cc2ccccc2)c(C)c1NC(=O)Cn1nc([N+](=O)[O-])c(Cl)c1C,–,inactive
O=c1[nH]nc(Cc2ncc(C(F)(F)F)cc2Cl)c2ccccc12,1.67% (inactive),–
N#Cc1nc(COc2ccc(Cl)cc2Cl)oc1N1CCOCC1,6.14% (inactive),–
COc1ccc(N2CCN(c3oc(COc4ccc(Cl)cc4Cl)nc3C#N)CC2)cc1,2.73% (inactive),–
O=C1CN(C(=O)CSc2nnc(C3CC3)n2-c2ccccc2)c2ccccc2N1,–,inactive
Cc1nc(Nc2ccc(S(N)(=O)=O)cc2)sc1C(=O)Nc1ccccc1,–,inactive
O=C(Nc1cnccn1)c1csc2ccccc12,6.08% (inactive),–
Clc1ccc2c(c1)nc1n2CCCC1,–,inactive
COc1ccc(CCNS(=O)(=O)CCNC(=O)c2ccc3c(c2)OCO3)cc1,–,inactive
O=C1NCC(O)=C1C=NC12CC3CC(CC(C3)C1)C2,3.67% (inactive),–
CCn1ncc(/C=N/NS(=O)(=O)c2ccc(Cl)cc2)c1C,–,inactive
C=CCN(CC=C)S(=O)(=O)c1ccc(C(=O)Nc2nnc(COC)o2)cc1,–,inactive
Cc1cccc(OCc2nc(C)cc(=O)[nH]2)c1,–,inactive

Compound,inhibition,outcome
O=C(CNC(=O)c1ccc(Cl)cc1Cl)OCc1nnc(-c2ccccc2Br)o1,3.01% (inactive),–
Clc1ccc(-c2ccc(SCc3ccccn3)nn2)cc1,–,inactive
CCCOc1ccccc1C1CC(=O)NC2=C1C(=O)CCC2 (centres undefined),–,inactive
COc1ccccc1-c1nnc(SCC(=O)NCc2c(C)c(Cl)cc(C(C)C)c2O)o1,13.5% (inactive),–
N#CC(C(=O)NCc1ccco1)c1nc2ccccc2nc1N1CCOCC1 (centres undefined),26.6% (inactive),–
O=C(Cn1c(=O)[nH]c2ccccc2c1=O)N1CCN(c2cccc(Cl)c2)CC1,12.4% (inactive),–
Cc1ccnc(-n2c(CCN3C(=O)c4ccccc4C3=O)nc3ccccc3c2=O)c1,1.35% (inactive),–
CC(C)C(NC(N)=O)C(=O)NC1CCCCC1 (centres undefined),–,inactive
O=C(O)c1cccc(CSc2nnc(COc3ccccc3)o2)c1,–,inactive
COc1cc2c(cc1OC)C(=O)C(Br)CC2 (centres undefined),–,inactive
COc1cc(NC(=O)NCCN2CCN(c3ccc(Cl)cc3)CC2)ccc1C,1.35% (inactive),–
Cc1ccc(NS(=O)(=O)c2ccc(OCC(=O)Nc3cccc([N+](=O)[O-])c3)c(C)c2)cc1,17.6% (inactive),–
COc1cc(CCC(=O)Nc2cccc(C(F)(F)F)c2)cc(OC)c1OC,–,inactive
CCNC(=S)Nc1ccc(N(c2ccccc2)C(C)C)cc1,–,inactive
O=C(Cn1cnc2c(nnn2Cc2ccc(Cl)cc2)c1=O)NCc1ccco1,8.87% (inactive),–
CCOC(=O)c1cc2c(n(-c3ccccc3)c1=O)CC(C)(C)CC2=O,4.34% (inactive),–
CC1Cc2ccccc2N1Cc1nc2cc(C(F)(F)F)ccc2c(=O)[nH]1 (centres undefined),12.8% (inactive),–
CC1Cc2ccccc2N1C(=O)C1CCN(S(=O)(=O)Cc2ccccc2)CC1 (centres undefined),1.36% (inactive),–
CCOc1cccc(C(=O)Nc2ccccc2OC(F)F)c1,4.34% (inactive),–
CCC1(CC)C(=O)NC(=O)NC1=NCCc1ccc(O)cc1,–,inactive
Cc1noc(C)c1S(=O)(=O)Nc1ccc2c(c1)C(=O)N([C@@H](C)CO)C[C@H](C)[C@@H](CN(C)Cc1ccc(C(F)(F)F)cc1)OCCCC[C@H](C)O2,0.33% (inactive),–
COc1cccc(-c2nc(-c3cccs3)no2)c1,2.47% (inactive),–

Compound,inhibition,outcome
CCCCCOc1ccc(C2C(C(C)=O)=C(C)Nc3ncnn32)cc1OC (centres undefined),0.68% (inactive),–
Cc1ccc(NC(=O)CCCCCC2NC(=O)NC2C)cc1 (centres undefined),4.05% (inactive),–
N#Cc1ccccc1NC(=O)CNc1ccc(Cl)c(C(F)(F)F)c1,19.8% (inactive),–
CC1CC(C)CN(C(=O)CSCC(=O)O)C1 (centres undefined),–,inactive
CC(C)C(c1nnnn1C1CCCCC1)N1CCN(c2ncccn2)CC1 (centres undefined),–,inactive
O=C(CSc1c(Cl)cccc1Cl)N1CCC(c2nc3ccccc3s2)CC1,2.7% (inactive),–
CCN1CCC(=NNC(=O)CC23CC4CC(CC(C4)C2)C3)CC1,21.8% (inactive),–
CCCCCCNS(=O)(=O)c1ccccc1Br,–,inactive
CCCC1(C(=O)O)NC(c2ccc(OC)cc2O)C2C(=O)N(c3ccc(OC)cc3)C(=O)C21 (centres undefined),6.08% (inactive),–
Cc1cccc2sc(NNC(=O)c3ccc(S(=O)(=O)N4CC(C)CC(C)C4)cc3)nc12 (centres undefined),14% (inactive),–
Cc1cc(NC(=O)CC(CN(C)S(=O)(=O)c2ccccc2)c2ccccc2)no1 (centres undefined),6.08% (inactive),–
COc1cccc(-c2nnc(SCC(=O)N3CCOCC3)o2)c1,1.36% (inactive),–
Cc1occc1-c1nnc(SCC(=O)N(C)C)o1,5.46% (inactive),–
COc1ccc(N(C(=O)c2ccccc2OC)C2C=CS(=O)(=O)C2)c(OC)c1 (centres undefined),6.08% (inactive),–
COc1ccc(S(=O)(=O)N(CC(=O)O)c2ccccn2)cc1,3.41% (inactive),–
Cn1ccnc1Sc1ccc(/C=N/NC(=O)c2ccccc2O)cc1[N+](=O)[O-],–,inactive
O=[N+]([O-])c1ccccc1NC(=S)N/N=C/c1ccc(O)c(O)c1,7.42% (inactive),–
Cc1cc(NC(=O)Cn2cnc3c(nnn3-c3cccc(F)c3)c2=O)no1,–,inactive
C/C(=N\OCC(=O)NC12CC3CC(CC(C3)C1)C2)c1cc2ccccc2o1,–,inactive
CC1CCC(NC(=O)CCS(=O)(=O)c2ccc3c(c2)CCN3C(=O)C2CC2)CC1 (centres undefined),4.12% (inactive),–
CN1CCN(NC(=O)c2ccc(S(=O)(=O)N3CC4(C)CC3CC(C)(C)C4)cc2)CC1 (centres undefined),–,inactive
COc1cc(NC(=O)CCn2c(=O)[nH]c3ccsc3c2=O)cc(OC)c1,6.14% (inactive),–

Compound,inhibition,outcome
O=C(O)CCCCC1SCC2NC(=O)NC21 (centres undefined),–,inactive
CCCN(CCC)CCCNC(=O)c1cn(CCOC)c(=O)c2c1c1ccccc1n2C,4.73% (inactive),–
Cc1cc(NC(=O)C2CCCC2)n(-c2nc3ccccc3[nH]2)n1,19% (inactive),–
O=C1CCCCC1Oc1ccc2ccc(=O)oc2c1 (centres undefined),0.33% (inactive),–
Cc1cc(-c2[nH]nc3c2C(c2cccc(O)c2)C(C#N)=C(N)O3)c(C)s1 (centres undefined),14.3% (inactive),–
CSc1ccc(C2C(C#N)=C(N)Oc3c2ccc(=O)c2c(C)oc(C)c32)cc1 (centres undefined),6.82% (inactive),–
N=C(N)c1ccc(N=Nc2c(O)ccc3c2[nH]c2ccccc23)cc1,–,inactive
CCOC(=O)c1cc2ccc(OC)c(OC)c2c(=O)s1,8.11% (inactive),–
CCOC(=O)CSc1nc(CC)nc2ccccc12,–,inactive
CC(c1nnnn1C1CCCCC1)N(Cc1ccccc1)Cc1cccnc1 (centres undefined),–,inactive
Cc1cccc(C(=O)Nc2nnc(Cc3c[nH]c4ccccc34)s2)c1,–,inactive
CCNS(=O)(=O)c1ccc(-c2ccc(-n3cnnn3)cc2)cc1,–,inactive
CC(=O)c1ccc(S(=O)(=O)Nc2cccc(-c3ccc(N4CCOCC4)nn3)c2)cc1,–,inactive
CCC(C)n1c(-c2cccc(S(=O)(=O)N3CCOCC3)c2)n[nH]c1=S (centres undefined),–,inactive
O=C(Oc1cccnc1)c1ccc(Cl)cc1,4.77% (inactive),–
Cc1ccc(S(=O)(=O)N2CCCC2C(=O)N(C)Cc2cccs2)cc1 (centres undefined),2.03% (inactive),–
Cc1cc(O)c(C(C)C)cc1NC1=NS(=O)(=O)c2ccccc21,6.82% (inactive),–
CCCCS(=O)CC(O)COCC (centres undefined),–,inactive
Cc1cc(Cl)c(S(=O)(=O)NCC2CCCO2)cc1OCC(=O)NC1CCCCC1 (centres undefined),–,inactive
CC(C)(C)c1ccccc1OCCOCCSc1ncccn1,5.46% (inactive),–
O=C(CCCc1ccccc1)N1CCN(c2ccc([N+](=O)[O-])cc2)CC1,6.82% (inactive),–
